The values below come from PubChem BioAssay (NCATS).

Each structure is given as a SMILES string. Results filed as inconclusive are left out. Active and inactive are the calls of the source. Unless noted, calls follow the shape of the dose curve; as a rule, active = well fitted curve in the direction sought with a large enough effect; inconclusive = small, poorly fitted or top-dose-only effect, or another doubt; inactive = no such curve, though single readings can be large; an effect the other way counts as inactive or inconclusive.

Test [1] has as its target Catechol O-methyltransferase (Homo sapiens) (UniProt P21964). Description: Confirmatory Screen for Target Class Profiling of Small Molecule Inhibitors of Methyltransferases (AID 1745852). Conditions: MTase-Glo luminescence, SAH detection, recombinant enzyme; measured here: COMT max response; stronger effect = lower value.
Test [2] has as its target Phenylethanolamine N-methyltransferase (Homo sapiens) (UniProt P11086). The test is described as above. Conditions: MTase-Glo luminescence, SAH detection, recombinant enzyme; measured here: PNMT max response; stronger effect = lower value.
A short description of test [3]: Validation screen for inhibitors of Lassa infection (AID 463096; calls by dose curve; also: % is scaled to controls: 0 for no effect and ±100 for the full control effect). The following applies: Lassa virus infection, cell-based; series mostly up to 46.1 µM.
Test [4] can be described thus: qHTS for differential inhibitors of proliferation of Plasmodium falciparum line 3D7 (AID 1876). Also: potency is read from the fitted curve at half-maximal effect. The following applies: P. falciparum 3D7 proliferation inhibition; series mostly up to 28.7 µM.
Test [5] in a line: qHTS for differential inhibitors of proliferation of Plasmodium falciparum line W2 (AID 1883).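 Also: parasites grown with compound for 72 h before lysis and staining.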 Also: potency is read from the fitted curve at half-maximal effect. Conditions: Potency: Plasmodium falciparum W2 proliferation inhibition; series mostly up to 28.7 µM. A general note: qHTS replaces the single test concentration by a dilution series.
Test [6] can be described thus: NCATS anti-infectives library activity on HEK293 viability as a counter-qHTS vs the C. elegans viability qHTS (AID 1745854).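 Also: HEK293 cells exposed to compounds for 24 hr before the viability read.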 Also: potency is read from the fitted curve at half-maximal effect. Conditions: HEK293 viability counter-screen; series mostly up to 41.8 µM. The gist of the method:
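Cytotoxicity in human HEK293 cells is measured by ATP-dependent CellTiter-Glo luminescence following a 24 hr incubation with titrated library compounds at 37C. Top final concentration is 41.7 uM.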

The target in test [7] is Cytochrome P450 2C9 (Homo sapiens) (UniProt P11712). Description: qHTS for inhibitors of CYP2C9 against the NCATS DSHEA and TCM libraries (AID 1919973). Also: potency is read from the fitted curve at half-maximal effect. The following applies: recombinant CYP2C9 enzyme activity, luminescence; series mostly up to 34.1 µM. The gist of the method: (§1)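 Light output from converted D-luciferin reports remaining CYP activity. Compounds preincubate with enzyme and substrate for 15 min; NADPH regeneration (1x final) runs the reaction for 30-45 min.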
Chain of Cytochrome P450 2C9 (Homo sapiens) (P11712 whole entry, looked up): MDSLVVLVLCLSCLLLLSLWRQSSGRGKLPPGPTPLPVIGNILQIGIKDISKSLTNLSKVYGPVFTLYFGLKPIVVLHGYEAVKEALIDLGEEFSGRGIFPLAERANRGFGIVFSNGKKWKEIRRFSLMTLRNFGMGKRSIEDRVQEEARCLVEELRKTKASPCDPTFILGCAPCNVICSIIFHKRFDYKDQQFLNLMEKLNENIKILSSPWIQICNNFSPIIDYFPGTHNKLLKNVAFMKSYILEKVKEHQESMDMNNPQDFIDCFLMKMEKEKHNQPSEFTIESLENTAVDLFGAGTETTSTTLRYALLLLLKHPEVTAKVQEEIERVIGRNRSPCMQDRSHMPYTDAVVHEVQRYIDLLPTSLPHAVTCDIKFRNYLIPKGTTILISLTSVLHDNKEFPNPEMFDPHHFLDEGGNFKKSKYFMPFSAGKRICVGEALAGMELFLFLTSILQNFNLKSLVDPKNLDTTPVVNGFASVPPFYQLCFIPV

In test [8] the target is Cytochrome P450 2C19 (Homo sapiens) (UniProt P33261). Description: qHTS for inhibitors of CYP2C19 against the NCATS DSHEA and TCM libraries (AID 1919974).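 Also: luminescence from luciferin released by CYP2C19 oxidation of a pro-luciferin substrate.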 Also: potency is read from the fitted curve at half-maximal effect. The following applies: CYP2C19 enzyme inhibition, luminescence qHTS; series mostly up to 34.1 µM. The gist of the method: as §1
Chain of Cytochrome P450 2C19 (Homo sapiens) (P33261 whole entry, looked up): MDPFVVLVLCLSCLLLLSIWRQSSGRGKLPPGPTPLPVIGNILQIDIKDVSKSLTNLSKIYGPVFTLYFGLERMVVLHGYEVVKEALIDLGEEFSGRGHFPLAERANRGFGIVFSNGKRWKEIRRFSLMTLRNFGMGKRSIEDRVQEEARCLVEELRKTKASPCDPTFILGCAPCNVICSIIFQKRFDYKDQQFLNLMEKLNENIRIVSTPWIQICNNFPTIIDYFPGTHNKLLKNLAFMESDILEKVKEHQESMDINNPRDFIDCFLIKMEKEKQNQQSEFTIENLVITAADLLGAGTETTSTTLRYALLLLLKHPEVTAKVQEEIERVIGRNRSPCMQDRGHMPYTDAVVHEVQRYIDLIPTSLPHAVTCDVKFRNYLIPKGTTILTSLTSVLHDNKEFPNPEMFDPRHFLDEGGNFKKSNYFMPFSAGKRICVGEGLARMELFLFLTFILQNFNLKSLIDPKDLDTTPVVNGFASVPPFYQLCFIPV
A short description of test [9]: Cellular Toxicity (caspase-3) SK-N-SH (AID 661).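 Also: cells exposed to compound for 16 hours; 0% = DMSO basal and 100% = 10 µM staurosporine.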 The following applies: SK-N-SH caspase-3 activation, qHTS, DMSO as zero, staurosporine as full; series mostly up to 91.7 µM. The gist of the method:
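Caspase 3/7 activation is measured as a luminescence increase from aminoluciferin released by substrate cleavage in SK-N-SH cells after 16 hr compound treatment; values are AC50 from concentration-response curves.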

The target in test [10] is Cytochrome P450 3A4 (Homo sapiens) (UniProt P08684). Description: qHTS Assay for Activators of Cytochrome P450 3A4 (AID 885). Also: nearly all actives have a fitted effect of over 65% in size. Conditions: recombinant CYP3A4, Luciferin-PPXE luminescence, 60 min; series mostly up to 57.1 µM. The gist of the method: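 Quantitative HTS format: compounds preincubated with 20nM human CYP3A4 and Luciferin-PPXE substrate at KM, reaction started by NADPH regeneration, stopped after 60 min, luciferase luminescence read 20 min later.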
Chain of Cytochrome P450 3A4 (Homo sapiens) (P08684 whole entry, looked up): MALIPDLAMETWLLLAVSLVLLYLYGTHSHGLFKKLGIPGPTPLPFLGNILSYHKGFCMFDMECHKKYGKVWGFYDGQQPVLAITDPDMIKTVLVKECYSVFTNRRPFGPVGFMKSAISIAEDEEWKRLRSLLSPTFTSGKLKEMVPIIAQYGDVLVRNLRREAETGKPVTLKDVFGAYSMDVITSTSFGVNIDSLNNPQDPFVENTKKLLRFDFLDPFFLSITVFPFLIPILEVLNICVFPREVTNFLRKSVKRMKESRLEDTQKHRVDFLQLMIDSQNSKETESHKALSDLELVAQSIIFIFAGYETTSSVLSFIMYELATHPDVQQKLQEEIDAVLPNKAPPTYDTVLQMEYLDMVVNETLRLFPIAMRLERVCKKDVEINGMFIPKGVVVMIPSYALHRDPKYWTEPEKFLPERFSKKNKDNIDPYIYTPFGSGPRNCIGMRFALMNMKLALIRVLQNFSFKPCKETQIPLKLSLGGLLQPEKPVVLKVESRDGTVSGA

Test [11] concerns the target Cytochrome P450 2D6 (Homo sapiens) (UniProt P10635). Description: qHTS for inhibitors of CYP2D6 against the NCATS DSHEA and TCM libraries (AID 1919972). Also: potency is read from the fitted curve at half-maximal effect. The following applies: CYP2D6 enzymatic inhibition, luminescence qHTS; series mostly up to 34.1 µM. The gist of the method: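 Steps: enzyme plus luciferin substrate dispensed; test substances pinned; 15 min RT; 1x NADPH regenerating solution added, 30–45 min RT protected from light; detection reagent, 30 min RT; luminescence measured. Minus-enzyme wells as background.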

Test [12] deals with Nuclear receptor subfamily 1 group I member 2 (Homo sapiens) (UniProt O75469). As to the kind of experiment: Dual reporter qHTS for agonist of Pregnane X Receptor (hPXR) against the NCATS DSHEA and TCM libraries: Luminescence readout (AID 1920059). Also: potency is read from the fitted curve at half-maximal effect. As to activation: 0% is about no effect. The following applies: hPXR dual reporter cells, luciferase luminescence agonist; series mostly up to 40 µM. The gist of the method:
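hPXR-Luc HepG2 cells, 2000/well in 5% charcoal-stripped FBS medium, attached 5 h, then exposed 24 h at 37C to compounds. Viability by CellTiter-Fluor, then luciferase luminescence with ONE-Glo.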

In test [13] the target is Nuclear receptor subfamily 1 group I member 2 (Rattus norvegicus) (UniProt Q9R1A7). Description: qHTS assay for small molecule activators of the rat pregnane X receptor (rPXR) signaling pathway (AID 651751; call rule not given here; also: 0% is about no effect). The following applies: rPXR reporter cells, luciferase (One-Glo), 24 h.
Chain of Nuclear receptor subfamily 1 group I member 2 (Rattus norvegicus) (Q9R1A7 whole entry, looked up): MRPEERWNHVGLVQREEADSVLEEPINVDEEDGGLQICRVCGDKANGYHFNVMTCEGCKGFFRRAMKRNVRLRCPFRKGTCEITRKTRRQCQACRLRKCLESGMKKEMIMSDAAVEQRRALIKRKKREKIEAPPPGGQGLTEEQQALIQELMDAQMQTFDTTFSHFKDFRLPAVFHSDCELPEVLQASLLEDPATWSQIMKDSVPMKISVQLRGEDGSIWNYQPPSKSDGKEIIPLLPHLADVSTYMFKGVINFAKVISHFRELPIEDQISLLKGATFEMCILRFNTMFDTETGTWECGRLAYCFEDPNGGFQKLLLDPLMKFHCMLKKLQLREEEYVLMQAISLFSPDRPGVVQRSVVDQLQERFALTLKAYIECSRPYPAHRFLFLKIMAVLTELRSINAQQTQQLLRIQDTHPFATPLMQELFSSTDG

Chain of Cytochrome P450 2D6 (Homo sapiens) (P10635 whole entry, looked up): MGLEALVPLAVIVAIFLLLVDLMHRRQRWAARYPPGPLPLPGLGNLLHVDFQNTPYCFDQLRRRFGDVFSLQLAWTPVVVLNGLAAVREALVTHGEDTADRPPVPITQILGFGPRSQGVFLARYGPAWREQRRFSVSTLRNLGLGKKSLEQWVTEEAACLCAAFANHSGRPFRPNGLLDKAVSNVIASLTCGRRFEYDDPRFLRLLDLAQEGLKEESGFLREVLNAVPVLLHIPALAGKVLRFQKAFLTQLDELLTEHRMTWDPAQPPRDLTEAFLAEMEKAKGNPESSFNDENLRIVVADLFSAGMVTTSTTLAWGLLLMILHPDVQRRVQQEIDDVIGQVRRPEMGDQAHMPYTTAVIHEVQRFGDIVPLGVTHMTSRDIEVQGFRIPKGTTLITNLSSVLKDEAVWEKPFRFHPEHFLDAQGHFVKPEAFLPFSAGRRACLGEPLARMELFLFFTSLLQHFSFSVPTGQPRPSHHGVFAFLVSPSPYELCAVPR
Chain of Nuclear receptor subfamily 1 group I member 2 (Homo sapiens) (O75469 whole entry, looked up): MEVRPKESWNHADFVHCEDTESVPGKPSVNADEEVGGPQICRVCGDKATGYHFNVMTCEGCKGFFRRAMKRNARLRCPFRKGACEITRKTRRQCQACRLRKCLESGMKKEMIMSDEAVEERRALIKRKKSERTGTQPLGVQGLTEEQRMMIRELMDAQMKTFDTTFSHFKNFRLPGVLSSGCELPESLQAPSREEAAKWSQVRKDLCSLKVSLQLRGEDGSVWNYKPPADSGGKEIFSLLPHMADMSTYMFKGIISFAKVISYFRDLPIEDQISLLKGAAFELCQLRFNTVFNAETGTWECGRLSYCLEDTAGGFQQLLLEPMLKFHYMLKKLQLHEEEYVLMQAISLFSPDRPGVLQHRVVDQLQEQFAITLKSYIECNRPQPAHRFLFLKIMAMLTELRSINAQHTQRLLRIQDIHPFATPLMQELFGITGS
Chain of Phenylethanolamine N-methyltransferase (Homo sapiens) (P11086 whole entry, looked up): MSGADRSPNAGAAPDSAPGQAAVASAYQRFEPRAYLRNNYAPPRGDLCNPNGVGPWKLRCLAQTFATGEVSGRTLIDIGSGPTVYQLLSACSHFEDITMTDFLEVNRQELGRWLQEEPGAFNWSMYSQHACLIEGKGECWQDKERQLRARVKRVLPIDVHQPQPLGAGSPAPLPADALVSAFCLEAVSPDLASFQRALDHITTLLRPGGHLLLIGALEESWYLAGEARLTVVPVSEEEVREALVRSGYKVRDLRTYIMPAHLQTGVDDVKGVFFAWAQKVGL
Chain of Catechol O-methyltransferase (Homo sapiens) (P21964 whole entry, looked up): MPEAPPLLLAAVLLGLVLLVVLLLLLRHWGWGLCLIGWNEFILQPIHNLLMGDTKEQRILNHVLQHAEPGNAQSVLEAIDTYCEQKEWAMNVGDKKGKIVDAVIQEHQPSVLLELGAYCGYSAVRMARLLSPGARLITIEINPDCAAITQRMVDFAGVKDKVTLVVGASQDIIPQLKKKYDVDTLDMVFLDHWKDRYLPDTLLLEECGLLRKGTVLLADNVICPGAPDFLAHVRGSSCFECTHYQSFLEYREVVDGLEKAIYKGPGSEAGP

As to `[Cl][Pt].[NH2-].[NH2-].c1ccncc1`, the activity in [1] was -4.9%; in test [2], 0.0118%.
Turning to `N.N.N.N.N.N.N.N.N.N.N.N.N.N.O.O.[Cl-].[Cl-].[Cl-].[Cl-].[Cl-].[Cl-].[Ru].[Ru].[Ru]`, the Potency result in [3] is “inactive”.
For the compound `C=C[C@H]1CN2CC[C@H]1C[C@@H]2CNC(=O)Nc1ccc(Br)cc1`, the activity in test [1] amounted to 4.06%; in test [2], 4.01%.
Regarding `C[C@]12CC[C@@H](O)CC1CCC1C2CC[C@]2(C)C(=O)CC[C@@H]12` (some centres undefined), the Potency entry in [4] and in test [3] was “inactive” in each case. For the same compound, the Potency in test [5] is 10 µM (active).
`C[C@]12CC[C@H](OS(=O)(=O)O)CC1=CCC1C2CC[C@]2(C)C(=O)CC[C@@H]12` (some centres undefined): the Potency entry in [4], in test [5] and in test [3] was “inactive” throughout.
For the compound `O=C(Nc1ccccc1F)N[C@@H]1N=C(c2ccccc2)c2ccccc2NC1=O`, in test [6], the Potency entry was “inactive”.
On the same count and under the same terms, for `CC(C)=CCC[C@](C)(O)[C@H]1CC[C@@]2(C)[C@H]1[C@@H](O)CC1[C@@]3(C)CC[C@@H](O[C@@H]4O[C@H](CO)[C@@H](O)[C@H](O)[C@H]4O)C(C)(C)C3CC[C@]12C` (some centres undefined) the value was “inactive”.
Regarding `CNC1CCc2ccccc21` (centres undefined), the activity was -8.85% in test [1] and -50.7% in test [2].
`C[C@]12C=CC(=O)C=C1CCC1C2=CC[C@]2(C)[C@@H](C(=O)CN3CCN(c4cc(N5CCCC5)nc(N5CCCC5)n4)CC3)CC[C@@H]12` (some centres undefined): the Potency in [4] and in test [5] was 0.794 µM (active) each time.
For `CC(=O)NC[C@H]1C[C@@H]2CCN1C[C@@H]2c1cc(-c2ccc3ccccc3c2)nn1C`, the activity in [1] is 4.95%; in [2] it was 2.7%.
In the case of `C[C@@H](COc1ccc(Oc2ccccc2)cc1)Oc1ccccn1`, the Potency result in [6] was “inactive”.
For the compound `COc1ccc(-c2cc([C@H]3CN4CC[C@H]3C[C@@H]4CN)nc(C)n2)cc1OC`, the activity in [1] came to 2.55%; in test [2] it was 2.63%.
On to `NC(=O)c1ccc(N2CC3CCC(C2)N3CC(F)(F)F)nn1`, for which the activity in [1] is 10.2%; in test [2] it was 10.9%.
As to `CC(=O)c1cccc(NC(=O)NC[C@H]2C[C@@H]3CCN2C[C@@H]3c2cc(-c3ccc(F)cc3)nc(C)n2)c1`, the activity in [1] stood at 2.65%; in test [2], 3.37%.
Take `[Hg+][c]1ccccc1`: the Potency in test [6] was 2 µM (active).
Same read-out and setting: the result for `CC[C@H]1CN2CCc3cc(OC)c(OC)cc3[C@@H]2C[C@@H]1C[C@H]1NCCc2cc(O)c(OC)cc21` reads “inactive”.
Turning to `COC1=C[C@@]23CCN(C)[C@H](Cc4ccc(OC)c(O)c42)C3=CC1=O`, the Potency result in [7] and in test [8] was “inactive” in each case.
With `O=C(Nc1ccccc1F)N[C@H]1N=C(c2ccccc2)c2ccccc2NC1=O`, the Potency entry in [6] is “inactive”.
`Nc1cccc(C(OCCN2CCCCC2)c2cc3nccc(C(=O)O)c3s2)c1` (centres undefined): the Potency result in [6] was “inactive”.
Consider `C=C[C@H]1CN2CCc3c([nH]c4ccccc34)[C@H]2C[C@@H]1/C(=C\OC)C(=O)OC`, for which the Potency in test [7] is 3.16 µM (active); in [8], 7.08 µM (active).
For `COC1=CC(=O)OC(CCc2ccccc2)C1` (centres undefined), the outcome in test [9] is “inactive”. Further, the Potency entry in [10], in test [11], in test [7] and in [12] was “inactive” each time. For the same compound, in [8], the Potency is 14.1 µM (active). In addition, in test [13], the max response is 3.74% (inactive).
Regarding `COC(=O)C1=CO[C@@H](C)[C@@H]2CN3CC[C@@]4(C(=O)Nc5ccccc54)[C@@H]3CC12` (some centres undefined), the Potency entry in [11], in test [7] and in test [8] was “inactive” in each case. Moreover, the Potency in test [12] is 10 µM (active).
In the case of `C=C[C@H]1CN2CC[C@@]3(C(=O)Nc4ccccc43)[C@@H]2C[C@@H]1/C(=C\OC)C(=O)OC`, the Potency result in [11] and in [7] was “inactive” throughout.
In the case of `COc1cc2c(cc1O)CC1NCCc3cc(OC)c(OC)c-2c31` (centres undefined), the Potency in [11] was 6.31 µM (active). In addition, the Potency result in [12] is “inactive”.
On to `CCCCCCCCCCCCCCCCCCCC(=O)O`, for which the Potency entry in test [11] and in [12] was “inactive” throughout. In test [7], the Potency was 15.8 µM (active).
As for `COc1cc2c(cc1O)C[C@H]1c3c(cc(OC)c(O)c3-2)CCN1C`, the Potency entry in [10] and in test [12] was “inactive” in each case. For the same compound, the Potency is 5.01 µM (active) in [11] and 3.98 µM (active) in test [8].
With `CC[C@@H]1CN2CC[C@]3(C(=O)Nc4ccccc43)[C@@H]2C[C@@H]1/C(=C\OC)C(=O)OC`, the Potency entry in test [11] is “inactive”. In test [8], the Potency was 11.2 µM (active).
On to `O=S(=O)(O)O`, for which the Potency entry in [7], in [8] and in test [12] was “inactive” each time.
With `CN1C[C@H](C(=O)N[C@]2(C)O[C@@]3(O)C4CCCN4C(=O)[C@H](Cc4ccccc4)N3C2=O)C[C@@H]2c3cccc4[nH]cc(c34)C[C@H]21` (some centres undefined), the results for the Potency in [4] and in test [5] were 2 µM (active) and 1.41 µM (active), respectively. In addition, the Potency entry in test [3] is “inactive”.
